This is a sample that favours compounds with a hit; in the whole collection about 12% have one here.
Sm TGR inh – S. mansoni TGR enzyme inhibition; 3% of 360,000 active; Q962Y6; Potency, µM (titrated, usually from 114 µM), without a hit: at the top dose activity change, negative = inhibition, usual class: inhibitors; purified TGR, DTNB reduction, TNB absorbance 405 nm; active = well fitted inhibition curve with a large enough effect; inconclusive = small, poorly fitted or top-dose-only effect; inactive = no such curve, though single readings can be large or run the other way; note: potency is the fitted concentration of half-maximal effect; % is set by controls: 0 for no effect and ±100 for the full control effect; nearly all actives have a fitted effect of over 60% in size
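First, TGR (20 nM dispensed) and NADPH were mixed with compound. Second, a 15 min room-temperature incubation followed. Third, further NADPH and then DTNB were added to start the reaction. Finally, TNB absorbance was monitored kinetically.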
Shiga toxin inh – inhibitors of Shiga toxin in Vero cells; AID 2315; inhibition, % at 38.7 µM; Vero cells, Shiga toxin protein synthesis inhibition reporter; 9.2% of 290,000 active; in the data active = inhibition mostly above about 28%, no sharp cut-off; inactive = mostly below about 43%; note: 0% is about no effect
CHX counter – counter-screen for Shiga toxin inhibitors: cycloheximide protein synthesis inhibition; cell reporter, cycloheximide protein synthesis inhibition counterscreen; max response, %; 12% of 300,000 active; in the data active = max response mostly above about 13%, no sharp cut-off; inactive = mostly below about 14%; note: read at 38.3 µM for the half of the compounds with a filed dose; 0% is about no effect
FMDV antiviral – blocks foot and mouth disease virus; FMDV antiviral cell-based qHTS; Potency, µM (series often up to 57.9 µM), for the others: top-dose activity change, negative = inhibition, actives largely listed as inhibitors; 1.2% of 410,000 active; AID 1159524; calls by dose curve; tested in HEK293T cells; note: read-out not given here; potency is the fitted concentration of half-maximal effect; % is set by controls: 0 for no effect and ±100 for the full control effect; nearly all actives have a fitted effect of over 45% in size
An asterisk follows results filed as active; ? = inconclusive; / = no result shown; + = active, no number.

SMILES | Sm TGR inh | Shiga toxin inh | CHX counter | FMDV antiviral
Cc1ccc(O)c(NC(=O)c2noc(C(C)C)c2[N+](=O)[O-])c1 | 35µM* | 49 | 42* | 91%
COC(=O)c1ccc(CN2C(=O)NC3(CCC(C)CC3)C2=O)cc1 (stereo not given) | -5% | 120* | 53* | -11%
CCn1cc(Br)c(C(=O)Nc2nccs2)n1 | / | 73* | 27* | 18%
COc1ccc(NC(=O)Cn2c(=O)n(CCc3ccccc3)c(=O)c3sc4ccccc4c32)cc1 | 0% | / | / | 36%
Nc1cccc(C(=O)OCC(=O)c2ccccc2)c1 | -1% | + | 44* | 21%
COC(=O)C1=Nc2ccccc2/C1=C\c1c(O)n(-c2ccc(OC)cc2)c(=O)[nH]c1=O | -21% | -18 | 4 | -19%
Cc1ccc(Nc2c(N)c(=O)oc3ccccc23)cc1 | 1% | 57* | 22* | -12%
COc1ccc(S(=O)(=O)NCC(=O)N(CC(=O)NCc2ccco2)Cc2ccccc2)cc1 | -1% | -9 | -3 | 1%
O=C(CC1C(=O)CCCC1=O)c1ccccc1 | 40µM* | 31 | 6 | ?
O=C(Nc1ccc(-c2cn3ccccc3n2)cc1)c1ccc(Cl)cc1 | -10% | 9 | -9 | 10%
COc1cc(C(=O)Nc2cccc(-c3nnc(-c4ccco4)o3)c2)ccc1OC(C)=O | -3% | 66* | 31* | ?
COCCn1c(SCC(=O)c2ccc(OC)cc2)nc2cc(C(=O)NC3CCCC3)ccc2c1=O | 7% | / | / | -12%
Nc1c(C(=O)Nc2cccc(C(=O)O)c2)sc2nc3c(cc12)CCCC3 | -7% | 49 | 18* | 6.3µM*
CCC(NC(=O)c1cccc(Cn2cc([N+](=O)[O-])cn2)c1)c1ccc(C(C)C)cc1 (stereo not given) | 5% | 7 | 11* | -2%
Clc1ccccc1CONc1ncnc2nonc12 | 12% | + | 31* | -8%
Cc1cccc(Cn2cccc(C(=O)Nc3nc4ccccc4s3)c2=O)c1 | 32% | / | / | -19%
Cc1ccc2c(c1)c1c(c(=O)n(Cc3ccccc3)c(=O)n1Cc1cccc(F)c1)n2C | 5% | / | / | -16%
O=C(Nc1ccc2nc(-c3ccco3)c(-c3ccco3)nc2c1)NC1CC1 | ? | 17 | 15 | 24%
CCOC(=O)CN(Cc1cc(OC)cc(N(C)C)c1OC)C(=O)C1CC(CO[Si](C)(C)C(C)(C)C)=CN1C(=O)OC(C)(C)C (stereo not given) | / | -5 | 5 | /
COC(=O)CSc1nc2ccc(C)cc2[nH]1 | -3% | 0 | 6 | 14%
CC(C)OC(=O)CSc1nc2c(cc1C#N)CCCCC2 | / | 9 | 14 | 56%
O=C(Nc1cc(F)ccc1F)C1COc2ccccc2C1 (stereo not given) | 3% | / | / | 20%
Cn1cc(Cl)c(C(=O)OCC(=O)Nc2nc(-c3ccc(Br)cc3)cs2)n1 | -9% | 65* | 22* | -18%
CC(/C=C/c1ccccc1)=N/NC(=O)C(O)c1ccccc1 (stereo not given) | 5% | 45* | 10 | 47%
Cc1cccc(OCC(=O)OCc2cc(=O)n3nc(C4CC4)sc3n2)c1 | 18% | / | / | -15%
SMILES | Sm TGR inh | Shiga toxin inh | CHX counter | FMDV antiviral
CC(=O)Oc1ccccc1-c1nc(/C=C/c2ccccc2)no1 | 1% | 63* | 47* | -15%
O=C(NCC1CCCO1)NC1(C(F)(F)F)Oc2ccccc2O1 (stereo not given) | ? | 19 | 27 | -8%
O=C(CCS(=O)(=O)c1ccc(Br)cc1)N1CCC2(CC1)OCCO2 | 4% | 21 | 10 | 8%
CCC(=O)N1N=C(c2ccc(NS(=O)(=O)c3ccc(C)cc3)cc2)CC1c1ccco1 (stereo not given) | / | / | / | 26%
Nc1nc(-c2ccc(Cl)cc2)nnc1-c1ccc(Br)cc1 | -10% | 96* | 52* | 12%
Cc1cccc(Nc2nc(N)c([N+](=O)[O-])c(NCc3ccco3)n2)c1 | -22% | 21 | -3 | ?
COc1ccccc1CN1CC[C@@]2(CCCN(C(=O)c3cccc(F)c3)C2)C1 | / | / | / | -7%
O=C(Nc1ccccc1)c1cc2ccccc2c(=O)s1 | 3% | 36* | 41* | 38%
Cc1cccc(N2CCN(CCCNC(=O)c3nnc(Cc4c(F)cccc4Cl)o3)CC2C)c1 (stereo not given) | 0% | / | / | ?
COc1ccc2c(c1)C(c1ccc(C)o1)=NNC(c1ccccc1)=N2 | / | 96* | 42* | 15%
COc1cc(=O)n2c(c1C(=O)N(C)Cc1nccs1)CCN(Cc1ccc(F)c(F)c1)CC2 | / | / | / | -3%
CCn1c(O)c(/C=N/NC(=O)c2ccccc2)c(=O)[nH]c1=S | -8% | 44* | 31* | 11%
Cc1ccc2sc(NNC(=O)c3cc(=O)c4ccccc4o3)nc2c1C | -4% | 44* | 16* | 22%
COc1ccccc1-c1ccc(C(=O)N(C)CC2COCCO2)c(N2CCN(c3ccccc3F)CC2)n1 (stereo not given) | / | / | / | -12%
CCOc1ccccc1N(C)C(=O)Cn1nc(Cc2ccncc2)c2ccccc2c1=O | -3% | / | / | -8%
COc1cc(/C=C2/C(=O)NN(c3ccccc3)C2=O)cc(Br)c1O | 3% | 4 | -3 | 10%
O=C(c1cccc(Cl)c1)N(Cc1ccco1)Cc1ccccc1Cl | 6% | / | / | -8%
CCC(=O)N1c2ccccc2CC1C(=O)NCCN1CCN(c2cccc(C(F)(F)F)c2)CC1 (stereo not given) | -4% | / | / | -23%
Cc1ccc(NC(=O)c2cc(CN3CCOCC3)on2)cc1Cl | -9% | / | / | 38%
NC(C(=O)O)C(c1ccccc1)C(F)F (stereo not given) | 56µM* | 14 | 4 | -5%
Cc1ccc(C(CC(=O)NCC2(c3ccccc3)CCCC2)c2ccccc2)c(O)c1 (stereo not given) | 0% | / | / | 7.9µM*
C[C@@H](CO)[C@H](/C=C/c1ccccc1)CCO[Si](c1ccccc1)(c1ccccc1)C(C)(C)C | / | -3 | 13 | /
CCOc1ccc(/C=C/C(=O)Nc2cccc(C(C)=O)c2)cc1 | -6% | 64* | 27* | -23%
CC(C)(C)OC(=O)NCc1ccc(CNC(=O)c2nc[nH]c2C(=O)N2CCN(c3ccccc3)CC2)cc1 | -2% | / | / | 20µM*
O=[N+]([O-])c1ccccc1NCCNc1ncc(C(F)(F)F)cc1Cl | -7% | 121* | 29* | 12%
SMILES | Sm TGR inh | Shiga toxin inh | CHX counter | FMDV antiviral
CCOCCCNC(=O)C(c1ccc(Cl)cc1)N(Cc1cccs1)C(=O)c1ccc(NC(C)=O)cc1 (stereo not given) | 2% | / | / | 0%
Cc1cc(NC(=O)COc2ccc(C(C)(C)C)cc2)no1 | 3% | 50* | 32* | 8%
CC(=O)N1CCc2c(sc3c2c(=O)n(-c2cc(Cl)ccc2C)c(=O)n3C)C1 | -10% | / | / | -5%
C=CCNC(=O)c1ccc(C(=O)c2ccccc2)cc1 | -9% | 110* | 24* | 39%
O=C1NC(c2ccccc2)(C(F)(F)F)C(=O)N1Cc1cccnc1 (stereo not given) | 5% | 96* | 47* | ?
Cc1oc(/N=C/c2ccc(O)cc2O)c(C#N)c1C | 50µM* | 117* | 37* | 0%
OCCN(C=NC1=NN(c2cccc(C(F)(F)F)c2)CC1)CCO | -28% | -13 | -2 | 21%
COC(=O)c1ccc(N2C(=O)c3ccc(OC)c(OC)c3C2=O)cc1 | 5% | -4 | -2 | 6%
CN(C)c1ccc(C(=O)OCC(=O)N2CCOCC2)cc1 | 12% | 39 | 23* | 0%
CCOc1ccccc1NC(=O)Cn1c(=O)oc2cc(S(=O)(=O)NCc3ccccc3)ccc21 | -1% | / | / | 0%

From PubChem BioAssay
